Assay results reported in the supplement of paper PMC6555819.

Each sequence was assayed on PPARg:RXRa IVT, anti-PPARg (NR concentration 270 nM, RXRa partner concentration 90 nM) (assay: PBM binding z-score (relative to random genomic background probes); higher = stronger binding; sequences stand for … in GC…GCGATTGACAGCGTAGAATGAAGG).
How it was run: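 Binding buffer was PBS pH 7.4 with 2% milk, 0.02% Triton X-100, 1 mM DTT, 0.2 mg/mL BSA and 0.4 mg/ml salmon testes DNA. In it, ligand-free nuclear receptor dimers were incubated 1 h on custom Agilent 4×180K protein-binding microarrays carrying double-stranded probes. Antibodies against each partner (one per run) detected binding, and z-scores were calculated against random background probes after regression normalization of scanned fluorescence.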

Sequence	PBM binding z-score
CGATCTAGGTCACCAGGACAGTGAAGAGGTTGGA	8.59
CGAACTAGATCACCAGGACAGTGAAGAGGTTGGA	1.58
CGAACTAGGTCACCTGGACAGTGAAGAGGTTGGA	8.6
ATATGTAGGTTAGGGTCTTTCAGAAAGTAGGGAA	6.62
CGAACTAGGTCAAAGGACAGTGGAAGGCGACGTA	8.49
CGAACTAGGTCACCAGGACAGTGCAGAGGTTGGA	8.75
CGAACTAGGTCAAAGGACAGTGATAGGCGACGTA	8.07
ATATGTAGGTTAGTGTCATTCAGAAAGTAGGGAA	6.21
CGTACTAGGTCACCAGGACAGTGAAGAGGTTGGA	8.08
ATATGTAGGTTAGGCTCATTCAGAAAGTAGGGAA	5.75
ATATGCAGGTTAGGGTCATTCAGAAAGTAGGGAA	3.16
CGAACTAGGTCACCAGGAGAGTGAAGAGGTTGGA	8.65
CGAACTAGGTCAAATGACAGTGAAAGGCGACGTA	8.48
CGAACTAGGTCAAAGGACAGTGACAGGCGACGTA	8.4
ATAAGTAGGTTAGGGTCATTCAGAAAGTAGGGAA	6.77
CGAACTAGGTCACCAGGACAGTAAAGAGGTTGGA	8.87
ATATGTAGGTGAGGGTCATTCAGAAAGTAGGGAA	7.69
CGAACTAGGTCAGCAGGACAGTGAAGAGGTTGGA	7.57
CGAACTAGGTCAAAGGACAATGAAAGGCGACGTA	8.35
CGATCTAGGTCAAAGGACAGTGAAAGGCGACGTA	8.1

Sequence	PBM binding z-score
ATATGTAGGTTAGAGTCATTCAGAAAGTAGGGAA	6.41
CGAACTAGGTCACCAGGACAGTGAAGAGGTTGGA	8.79
ATATGTAGGCTAGGGTCATTCAGAAAGTAGGGAA	4.85
CGAACTTGGTCACCAGGACAGTGAAGAGGTTGGA	2.17
ATATGTAGGTTAGGGGCATTCAGAAAGTAGGGAA	6.65
ATATGTAGGTTAGGGTCATTAAGAAAGTAGGGAA	6.81
ATATGTAGGTTTGGGTCATTCAGAAAGTAGGGAA	3.08
ATATGTAAGTTAGGGTCATTCAGAAAGTAGGGAA	2.41
ATATGAAGGTTAGGGTCATTCAGAAAGTAGGGAA	2.78
CGAACTAGGTCAATGGACAGTGAAAGGCGACGTA	7.92
CGAACTAGGTAACCAGGACAGTGAAGAGGTTGGA	5.77
ATATGGAGGTTAGGGTCATTCAGAAAGTAGGGAA	3.8
CGAACTAGGTCACCAGGGCAGTGAAGAGGTTGGA	8.88
CGAACTAGGTCACCAGGACATTGAAGAGGTTGGA	8.55
CGAACTAGGTCAAAGGACAGCGAAAGGCGACGTA	8.46
CGAACTAGGCCACCAGGACAGTGAAGAGGTTGGA	6.5
CGAACTAGGGCACCAGGACAGTGAAGAGGTTGGA	6.94
CCAACTAGGTCACCAGGACAGTGAAGAGGTTGGA	8.26
CGAACTAGGTCAAAGTACAGTGAAAGGCGACGTA	8.47
